Screening data as filed in PubChem BioAssay.
HT1080-NT tox: kills 2HG-producing HT-1080-NT fibrosarcoma cells; 360,000 tested, 1.6% active; Potency, µM (top dose mostly 46.1 µM), hits mostly cytotoxic; AID 686970; HT-1080-NT fibrosarcoma viability, CellTiter-Glo ATP luminescence, 48 h;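 also: NT is the 2HG producing partner of a matched IDH1 knockdown line; nearly all actives have a fitted effect of over 55% in size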
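Viability by CellTiter-Glo luminescence after 48 h compound exposure at 37C of HT-1080-NT cells (750/well, RPMI, 5% FBS). % activity scaled between DMSO wells and medium-only wells, then curve-fitted and categorized by curve class.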
DT40 TDP1 no CPT: qHTS for Inhibitors of human tyrosyl-DNA phosphodiesterase 1 (TDP1): qHTS in cells in absence of CPT. DT40 Tdp1-/- hTDP1 cells, no CPT, ATP luminescence, 48 h. Potency, µM (highest dose often 46.2 µM), hits mostly inhibitors. 420,000 tested, 15% active. AID 686978, 2013; also: nearly all actives have a fitted effect of over 55% in size
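DT40 Tdp1-/-;hTDP1 cells, no CPT (DMSO vehicle only), 400 cells/well; compounds pin-transferred; ≥48 hr, 37 °C; CellTiter-Glo 30 min RT dark, luminescence read.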
HT1080 IDH1KD tx: kills HT-1080 cells with IDH1 knockdown | AID 686971 | Potency, µM (titrated, usually from 46.1 µM), usual class: cytotoxic | HT-1080 IDH1 knockdown viability, ATP luminescence, 48 h | 360,000 tested, 2% active
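Assay cells: HT-1080 with IDH1 knockdown, 750 per well, RPMI/5% FBS. Exposure: 48 h at 37 °C following 2 h pre-incubation. Read: CellTiter-Glo luminescence; fitted concentration-response, curve class assigned.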
KB-V1 cytotox: KB-V1 MDR subline cytotoxicity | KB-V1 MDR cells viability, CellTiter-Glo, 72 h | 400,000 tested, 3.4% active | AID 1347076 | Potency, µM (highest dose often 46.1 µM), usual class: cytotoxic; also: nearly all actives have a fitted effect of over 60% in size
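KB-V1 MDR subline cells in DMEM (phenol-red free, 10% FBS) exposed to compounds in qHTS concentration series for 72 h at 37 degrees C. Viability read by CellTiter-Glo luminescence; concentration-effect curves fitted after normalization and correction.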
DT40 TDP1 CPT: growth inhibition of DT40 Tdp1-/-;hTDP1 cells with camptothecin (screen for TDP1 inhibitors) | chicken DT40 Tdp1-/-;hTDP1 cells + 20 nM CPT, ATP luminescence, 48 h | Potency, µM (highest dose often 46.2 µM), usual class: inhibitors | 420,000 tested, 12% active | AID 686979; also: nearly all actives have a fitted effect of over 55% in size
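Chicken DT40 Tdp1-/- cells complemented with human TDP1, 400 cells/well, exposed to compounds plus 20 nM camptothecin for at least 48 h at 37 C; viability read as ATP content by CellTiter-Glo luminescence.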
KB-3-1 cytotox: kills parental KB-3-1 adenocarcinoma cells; AID 1347075; Potency, µM (titrated, usually from 46.1 µM), usual class: cytotoxic; KB-3-1 viability, CellTiter-Glo ATP luminescence, 72 h; 400,000 tested, 1.4% active; also: nearly all actives have a fitted effect of over 60% in size
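Luminescent ATP read-out (CellTiter-Glo) measures survival of drug-naive KB-3-1 cells after 72 h compound exposure at 37 °C. Titration series was screened from lowest to highest concentration, with DMSO vehicle plates as background controls.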
Numbers stand for hits. The list is not random: actives were taken first. Their share in the collection is about 19%. Calls follow the shape of the dose curve; as a rule, active = well fitted curve in the direction sought with a large enough effect; inconclusive = small, poorly fitted or top-dose-only effect, or another doubt; inactive = no such curve, though single readings can be large; an effect the other way counts as inactive or inconclusive.

Screening CCCN1CCN(C(=O)c2noc3c2COc2ccc(C)cc2-3)CC1 returned HT1080-NT tox inactive, DT40 TDP1 no CPT 16µM, HT1080 IDH1KD tx inactive, KB-V1 cytotox inconclusive, DT40 TDP1 CPT 21µM and KB-3-1 cytotox inactive.
Screening Cc1cc(C)nc(NC(=NCc2ccc3c(c2)OCO3)NC(=O)Nc2ccccc2)n1 returned HT1080-NT tox inactive, DT40 TDP1 no CPT 4.6µM, HT1080 IDH1KD tx inconclusive, KB-V1 cytotox inactive, DT40 TDP1 CPT 5.2µM and KB-3-1 cytotox inactive.
CCSc1ccccc1C(=O)N1CCN(c2ccc([N+](=O)[O-])cc2)CC1 was read as HT1080-NT tox inactive, DT40 TDP1 no CPT 16µM, HT1080 IDH1KD tx inconclusive, KB-V1 cytotox inconclusive, DT40 TDP1 CPT inconclusive and KB-3-1 cytotox inconclusive.
Screening Cc1ccc(Cc2c(-c3cccc(Cl)c3)nc3ccc(C)cn23)cc1 returned HT1080-NT tox inconclusive, DT40 TDP1 no CPT 16.4µM, HT1080 IDH1KD tx inconclusive, KB-V1 cytotox inactive, DT40 TDP1 CPT inconclusive and KB-3-1 cytotox inactive.
Screening CCCCCCCNC(=O)C1(CC2CC(c3ccc(Cl)cc3)=NO2)CCNCC1 (configuration not stated) returned HT1080-NT tox inactive, DT40 TDP1 no CPT 10.3µM, HT1080 IDH1KD tx inactive, KB-V1 cytotox inactive, DT40 TDP1 CPT 8.2µM and KB-3-1 cytotox inconclusive.
NCc1csc(NC(=O)Nc2cccc(Cl)c2)n1 was read as HT1080-NT tox inactive, DT40 TDP1 no CPT inconclusive, HT1080 IDH1KD tx inactive, KB-V1 cytotox inactive, DT40 TDP1 CPT inconclusive and KB-3-1 cytotox inactive.
CCOc1ccc(NC(=O)CSc2nnc3scc(-c4ccccc4)n23)cc1 was read as DT40 TDP1 no CPT inconclusive, KB-V1 cytotox inactive, DT40 TDP1 CPT inactive and KB-3-1 cytotox inactive.
O=C(Nc1ccc(F)cc1)C(c1cccc(F)c1)N1CCN(C(=O)c2ccco2)CC1 (configuration not stated) was read as HT1080-NT tox inactive, DT40 TDP1 no CPT inactive, HT1080 IDH1KD tx inactive, KB-V1 cytotox inconclusive, DT40 TDP1 CPT inactive and KB-3-1 cytotox inactive.
`COc1ccc(/C=C2/N=C(SCC(=O)Nc3cc(C)on3)N(c3ccccc3)C2=O)cc1` gave HT1080-NT tox inactive, DT40 TDP1 no CPT inactive, HT1080 IDH1KD tx inactive, KB-V1 cytotox inactive, DT40 TDP1 CPT inactive and KB-3-1 cytotox inactive.
O=C(c1ccco1)N1CCC2(CC1)CN(Cc1cc(C(F)(F)F)cc(C(F)(F)F)c1)C2 was read as DT40 TDP1 no CPT inactive and DT40 TDP1 CPT inactive.
For O=C(COC(=O)c1ccc(O)cc1O)Nc1cc(-c2ccccc2)nn1-c1ccccc1 the results were HT1080-NT tox inconclusive, DT40 TDP1 no CPT 18.4µM, HT1080 IDH1KD tx inconclusive, KB-V1 cytotox inactive, DT40 TDP1 CPT inconclusive and KB-3-1 cytotox inactive.
For CC(=O)Nc1nc(NC(=O)/C=C/c2ccccc2)n(-c2ccccc2)n1 the results were HT1080-NT tox inactive, DT40 TDP1 no CPT 8.2µM, HT1080 IDH1KD tx inconclusive, KB-V1 cytotox inactive, DT40 TDP1 CPT 11.6µM and KB-3-1 cytotox inconclusive.
`O=c1[nH]c(N/N=C/c2ccccc2Br)nnc1-c1ccccc1` gave HT1080-NT tox inactive, DT40 TDP1 no CPT 23µM, HT1080 IDH1KD tx inactive, KB-V1 cytotox inactive, DT40 TDP1 CPT 15µM and KB-3-1 cytotox inactive.
CC(=O)N1CCN(c2ccc(NC(=O)c3ccc(Cl)cc3)cc2)CC1 was read as HT1080-NT tox inactive, DT40 TDP1 no CPT inactive, HT1080 IDH1KD tx inactive, KB-V1 cytotox inactive, DT40 TDP1 CPT inactive and KB-3-1 cytotox inactive.
`O=C(N/N=C/c1ccccn1)C1CC1` gave HT1080-NT tox inactive, DT40 TDP1 no CPT inactive, HT1080 IDH1KD tx inactive, KB-V1 cytotox inactive, DT40 TDP1 CPT inactive and KB-3-1 cytotox inactive.
`CCOC(=O)c1c(NC(=O)CSc2nc3cccnc3n2C)sc(C(C)=O)c1C` gave HT1080-NT tox inactive, DT40 TDP1 no CPT 13µM, HT1080 IDH1KD tx inactive, KB-V1 cytotox inconclusive, DT40 TDP1 CPT 18.4µM and KB-3-1 cytotox inactive.
